# Screening results (PubChem)
# KB-V1 MDR tox = qHTS assay for MDR1-selective chemotherapeutics: Primary screen using the drug-selected MDR subline cells KB-V1; Potency, µM (series often up to 46.1 µM), hits mostly cytotoxic; AID 1347076, 2019; 400,000 compounds, 3.4% hits; KB-V1 MDR cells viability, CellTiter-Glo, 72 h; also: % is scaled to controls: 0 for no effect and ±100 for the full control effect; nearly all actives have a fitted effect of over 60% in size
#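 KB-V1, DMEM (no phenol red) + 10% FBS; cpd pin-transferred, titration series; 72 h, 37 degrees C; CellTiter-Glo, luminescence. Data normalized, curve-fit.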
# VP16 counter = VP16 counterscreen qHTS for inhibitors of ROR gamma transcriptional activity | 310,000 compounds, 3.5% hits | Drosophila S2 Gal4-VP16 UAS-luciferase, luminescence, 20 h | Potency, µM (highest dose often 53.6 µM), for the others: at the highest dose activity, negative = inhibition, usual class: inhibitors;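 also: Gal4-VP16 expression switched on by copper sulfate through the metallothionein promoter; % is scaled to controls: 0 for no effect and ±100 for the full control effect; nearly all actives have a fitted effect of over 50% in size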
# KB-3-1 cytotox = qHTS assay for MDR1-selective chemotherapeutics: Primary screen using the parental adenocarcinoma cell KB-3-1; KB-3-1 viability, CellTiter-Glo ATP luminescence, 72 h; Potency, µM (series often up to 46.1 µM), actives largely listed as cytotoxic; 400,000 compounds, 1.4% hits; also: % is scaled to controls: 0 for no effect and ±100 for the full control effect; nearly all actives have a fitted effect of over 60% in size
#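 Here the drug-naive KB-3-1 line serves as comparator for MDR sub-line selectivity; cells received compound titrations, 72 h at 37 °C, then CellTiter-Glo readout.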
# SW480 rereplic = A quantitative high throughput screen for small molecules that induce DNA re-replication in SW480 colon adenocarcinoma cells; 340,000 compounds, 1.8% hits; SW480 DNA re-replication, Hoechst DNA content imaging, 48 h; Potency, µM (titrated, usually from 46.1 µM), without a hit: at the top dose re-replication activation, most hits filed as activators; AID 624297, 2012; also: % of control where 0% means no effect; nearly all actives have a fitted effect of over 55% in size
#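 Image-based read-out: total Hoechst fluorescence of nuclei (405 nm excitation, 500-530 nm emission), with hits raising the fraction of high-intensity nuclei. SW480 colon cells incubated 48 hr with compounds at 37 C.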
# MCF10A rerep = A quantitative high throughput screen for small molecules that induce DNA re-replication in MCF 10a normal breast cells; MCF 10A DNA re-replication, Hoechst nuclear intensity, 48 h; Potency, µM (series often up to 46.1 µM), without a hit: at the highest dose activity, positive = re-replication, hits mostly activators; 350,000 compounds, 2.9% hits; AID 624296, 2012; also: % of control where 0% means no effect; nearly all actives have a fitted effect of over 50% in size
# RORgamma inh = qHTS for inhibitors of ROR gamma transcriptional activity; Nuclear receptor ROR-gamma (Mus musculus), P51450; Drosophila S2 Gal4-RORgamma UAS-luciferase reporter, 20 h; Potency, µM (doses to about 53.6 µM), for inactives: at the highest dose activity change, negative = inhibition, hits mostly inhibitors; 310,000 compounds, 5.4% hits; AID 2551, 2010; also: % is scaled to controls: 0 for no effect and ±100 for the full control effect; nearly all actives have a fitted effect of over 60% in size
# Target sequence (P51450 whole entry, looked up, the tested form may be a part): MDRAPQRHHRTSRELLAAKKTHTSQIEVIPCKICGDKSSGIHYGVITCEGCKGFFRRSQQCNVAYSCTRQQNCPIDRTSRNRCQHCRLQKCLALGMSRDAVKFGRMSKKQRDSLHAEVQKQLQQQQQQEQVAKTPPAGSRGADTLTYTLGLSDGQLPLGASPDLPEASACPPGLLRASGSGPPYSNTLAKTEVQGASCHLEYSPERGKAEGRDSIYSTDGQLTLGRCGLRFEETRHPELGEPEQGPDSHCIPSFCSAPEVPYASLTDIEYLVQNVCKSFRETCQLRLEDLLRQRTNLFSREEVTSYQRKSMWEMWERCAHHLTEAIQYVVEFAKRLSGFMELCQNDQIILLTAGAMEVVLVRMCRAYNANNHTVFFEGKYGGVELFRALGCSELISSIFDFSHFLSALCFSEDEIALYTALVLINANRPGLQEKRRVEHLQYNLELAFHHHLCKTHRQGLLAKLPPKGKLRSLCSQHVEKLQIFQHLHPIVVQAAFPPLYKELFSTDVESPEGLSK
#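 Stably transfected Drosophila Schneider cells are the test system, with ROR gamma fused to Gal4 and luciferase under UAS control; luminescence is read after 20 hr of 700 uM copper sulfate induction at ambient temperature.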
# An asterisk follows results filed as active; i = inactive; ? = inconclusive; / = no result shown; [ ] = remark or other dose. The list is not random: actives were taken first. Their share in the collection is about 10%. Calls follow the shape of the dose curve; as a rule, active = well fitted curve in the direction sought with a large enough effect; inconclusive = small, poorly fitted or top-dose-only effect, or another doubt; inactive = no such curve, though single readings can be large; an effect the other way counts as inactive or inconclusive. Potency is read from the fitted curve at half-maximal effect.
SMILES,KB-V1 MDR tox,VP16 counter,KB-3-1 cytotox,SW480 rereplic,MCF10A rerep,RORgamma inh
Cc1cc(C)cc(NC(=O)c2ccc(S(=O)(=O)NCc3cccnc3)cc2)c1,i,-21.0%,i,-12.1%,-0.9%,10.1%
COc1cccc(-c2c(C(=O)N/N=C(\C)c3ccc(Cl)s3)nnn2-c2nonc2N)c1,i,10µM*,i,-0.3%,?,-2.4%
S=c1[nH]nc(-c2cc(-c3ccco3)[nH]n2)n1-c1ccccc1,i,6.5%,i,-6.9%,-1.4%,12.6µM*
CCOc1cc(-c2cc(-c3ccc(N)cc3)nc(N)c2C#N)ccc1O,?,-3.9%,?,?,11.6µM*,-21.6%
O=S1(=O)c2ccc(Br)cc2OC(COCc2ccccc2)CN1Cc1ccccc1 (centres undefined),?,/,i,?,-6.0%,/
C[C@H](c1ccccc1)N1C[C@H](COCc2ccccc2)Oc2cc(N3CC[C@@H](O)C3)ccc2S1(=O)=O,23.1µM*,/,i,/,/,/
O=C(CCC1CCCN(C(=O)c2ccccc2Cl)C1)N1CCN(c2ccccn2)CC1 (centres undefined),14.6µM*,-7.6%,?,2.1%,4.9%,-1.4%
CC[C@]1(c2ccccc2)NC(=O)N(C)C1=O,/,5.7%[17 µM],/,/,/,-18.5%[16.9 µM]
O=C(Nc1sc2c(c1C(=O)NCc1cccnc1)CCCC2)c1ccco1,23.1µM*,-11.8%,i,-8.2%,?,-7.9%
COc1ccc(-c2nc3sc(CCNC(=O)c4ccc(C(C)(C)C)cc4)c(C)n3n2)cc1,i,/,i,/,/,/
Cc1cc(C(=O)NNC(=O)c2ccc(Cl)cc2)c2ccccc2n1,i,/,i,-0.7%,0.9%,/
COc1ccccc1NC(=O)Cn1c(=O)n(Cc2cccs2)c(=O)c2cccnc21,i,/,i,/,/,/
COc1ccccc1C(CNC(=O)c1cccc(S(=O)(=O)N2CCCc3ccccc32)c1)N(C)C (centres undefined),5.8µM*,/,i,5.1%,24.7%,/
COC(=O)C1=CN(c2ccc3c(c2)OCO3)C(N)=C(C#N)C1c1ccc(-c2ccccc2)cc1 (centres undefined),3.66µM*,/,4.61µM*,/,/,/
O=C(Nc1ccc(NC(=O)c2ccco2)nc1)c1ccccn1,i,1.78µM*,i,-1.5%,-4.3%,?
O=C(Nc1ccc(Cl)cc1)/C(=C/c1cccc(O)c1)c1nc2ccccc2s1,?,20µM*,2.91µM*,20.6µM*,4.11µM*,11.2µM*
CSc1ncc(C(=O)Nc2cc(Cl)ccc2C)c(-c2ccccc2)n1,i,/,i,/,/,/
CN(c1ccccc1)S(=O)(=O)c1cc(C(=O)N2CCN(c3ccccn3)CC2)ccc1Cl,23.1µM*,-8.8%,?,-3.9%,7.4%,?
COc1cc(/C(C)=N/NC(=O)c2cccc(S(=O)(=O)N3CCCC3)c2)cc(OC)c1OC,i,10.6%,i,3.5%,-2.2%,-41.2%
Cc1cccc(N2CCN(C(=O)CN3C(=O)COc4ccc(S(=O)(=O)N5CCCCCC5)cc43)CC2)c1C,i,/,i,/,/,/
CC(C)c1ccc(NC(=O)CN2C=NS(=O)(=O)c3ccccc32)cc1,i,/,i,/,/,/
CCOc1ccc(NCC(=O)Nc2ccc(Cl)cc2C)cc1,?,-5.4%,i,?,?,22.6%
O=C(Cc1nc2ccccc2[nH]1)N/N=C/c1ccccc1,i,3.1%,i,20.6µM*,11.6µM*,31.6%
Cc1onc(-c2ccccc2)c1C(=O)NNC(=S)NC(=O)c1ccc(Cl)cc1Cl,?,11.2µM*,i,-4.8%,?,4.47µM*
O=C(NCCc1ccc(Cl)cc1)Nc1ccc(Cl)cc1,i,4.0%,i,-16.3%,8.1%,-0.9%
SMILES,KB-V1 MDR tox,VP16 counter,KB-3-1 cytotox,SW480 rereplic,MCF10A rerep,RORgamma inh
c1ccc(CNc2c3c(nc4ncnn24)CCCC3)nc1,i,-1.1%[0.365 µM],i,0.1%[9.22 µM],?,7.08µM*
Cc1cc(NC(=O)CN2CCOCC2)n(-c2ccccc2)n1,i,-28.4%,i,3.1%,4.8%,-4.3%
O=S(=O)(NC(=NCc1ccccc1)c1ccc(F)cc1)c1ccc(Cl)cc1,?,-3.7%,i,-58.7%,0.731µM*,25.9%
Fc1ccc(C(c2ccc(F)cc2)N2CCN(C/C=C/c3ccccc3)CC2)cc1,?,?,?,?,23.1µM*,30.7%
Cc1ccccc1NC1=C/C(=N\S(=O)(=O)c2ccc(C(=O)O)cc2)c2ccccc2C1=O,?,?,?,?,2.06µM*,?
O=C(Nc1ccncc1)C1C(=O)c2ccccc2N(Cc2ccccc2)C1=O (centres undefined),i,/,i,/,/,/
CCOCCCn1c(=O)c(NC(=O)c2ccc(OCC)cc2)c2n(c1=S)CCCCC2,8.2µM*,5.7%,i,6.3%,0.3%,14.7%
Cc1ccc(-c2nnc(Nc3ccccc3)o2)cc1,i,14.1µM*,?,6.1%,-12.6%,5.01µM*
COc1ccc(CN(C(=S)Nc2ccccc2)C2CC(=O)N(c3ccc(Cl)cc3)C2=O)cc1 (centres undefined),i,-9.5%,?,0.5%,?,?
Cc1ccc(S(=O)(=O)N2CCN(Cc3cc4c(cc3Br)OCCO4)CC2)cc1,i,/,3.66µM*,-7.4%,?,/
COc1ccc(OC)c(NC(=O)C(C)n2nc(C)c3c(C)n(-c4ccccc4)nc3c2=O)c1 (centres undefined),i,/,i,/,/,/
CC(=O)NC(c1ccc(F)c(F)c1)c1nc(-c2cc3ccccc3o2)cs1 (centres undefined),i,/,i,/,/,/
Cn1c(CSCc2ccc(Cl)c(Cl)c2)n[nH]c1=S,i,3.98µM*,i,2.5%,8.2%,5.62µM*
Cc1cc(C)nc(N2CCCC(C(=O)Nc3cc(F)ccc3C)C2)n1 (centres undefined),16.4µM*,-0.5%,i,-2.2%,-4.1%,-13.6%[10 µM]
CCCC1=Nc2cc(C(=O)NCCCOC(C)C)ccc2Sc2ccccc21,7.31µM*,6.6%,4.61µM*,5.8µM*,2.59µM*,14.4%
CC1(C(=O)Nc2ccc(F)cc2F)CCN1C(=O)CCC1CCCC1 (centres undefined),?,/,i,/,/,/
COc1cc(-c2noc(CSc3nc(-c4ccccc4)cc(=O)[nH]3)n2)cc(OC)c1OC,i,/,i,/,/,/
CC(=O)n1cc(/C=N/NC(=O)c2ccccc2Cl)c2ccccc21,i,1.3%,i,-8.2%,-5.7%,-13.5%
CCOC(=O)c1[nH]c(C)c(C(=O)Nc2ccccc2C)c1C,i,2.9%,?,?,3.66µM*,1.6%
